Compound activity as filed in PubChem BioAssay.
TSHR ag = qHTS Assay for Agonists of the Thyroid Stimulating Hormone Receptor; HEK293-CNG-TSHR cells (CNG channel as cAMP sensor), membrane potential dye, cAMP; Potency, µM (titrated, usually from 57.1 µM), without a hit: top-dose activation, actives largely listed as activators; AID 926, 2007; 73,000 compounds, 0.48% hits; active = well fitted activation curve with a large enough effect in the main read-out, with a control signal flat, not every such curve was filed as active; inconclusive = small, poorly fitted or top-dose-only effect, or a change in a side signal; inactive = no such curve, though single readings can be large or run the other way; % of control where 0% means no effect;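 note: the control signal comes from parental cells without the receptor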
Target sequence (P16473 whole entry, looked up): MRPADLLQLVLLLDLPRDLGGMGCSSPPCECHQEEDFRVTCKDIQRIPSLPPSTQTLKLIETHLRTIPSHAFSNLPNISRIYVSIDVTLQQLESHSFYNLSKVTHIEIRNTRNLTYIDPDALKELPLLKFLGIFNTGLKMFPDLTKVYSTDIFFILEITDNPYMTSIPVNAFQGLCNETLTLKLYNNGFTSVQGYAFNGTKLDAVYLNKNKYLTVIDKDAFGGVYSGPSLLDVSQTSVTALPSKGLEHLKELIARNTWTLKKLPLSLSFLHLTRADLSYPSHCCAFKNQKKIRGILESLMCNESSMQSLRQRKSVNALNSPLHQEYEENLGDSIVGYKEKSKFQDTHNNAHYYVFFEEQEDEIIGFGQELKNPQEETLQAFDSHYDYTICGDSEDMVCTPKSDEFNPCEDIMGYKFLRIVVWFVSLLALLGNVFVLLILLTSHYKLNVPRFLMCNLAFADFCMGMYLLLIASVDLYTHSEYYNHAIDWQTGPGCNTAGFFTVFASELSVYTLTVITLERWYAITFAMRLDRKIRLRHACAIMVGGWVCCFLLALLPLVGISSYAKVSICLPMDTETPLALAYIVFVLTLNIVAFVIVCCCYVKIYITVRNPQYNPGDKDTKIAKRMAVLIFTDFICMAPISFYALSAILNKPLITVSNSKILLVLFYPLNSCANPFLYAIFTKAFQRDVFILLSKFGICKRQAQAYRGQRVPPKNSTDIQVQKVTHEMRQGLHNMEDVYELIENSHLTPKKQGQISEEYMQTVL
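HEK 293 cells stably expressing TSHR and a cAMP-gated CNG channel; parental CNG-only cells as counterscreen. Cells preloaded 60 min with membrane potential dye plus 100 uM RO 20-1724, then compound 30 min; fluorescence read at 590 nm.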
CRE-bla Fsk = Cell signaling CRE-BLA (Fsk stim); AID 662, 2007; CHO CRE-bla reporter (cAMP response element driving beta-lactamase), forskolin EC10, beta-lactamase ratio; 71,000 compounds, 2.5% hits; Potency, µM (highest dose often 38.2 µM), inactives show at the top dose activity change, negative = inhibition, most hits filed as activators; active = well fitted activation curve with a large enough effect in the signal ratio, with a control signal flat, not every such curve was filed as active; inconclusive = small, poorly fitted or top-dose-only effect, or effect the other way, or a change in a side signal; the % refers to the signal ratio; note: % of control where 0% means no effect
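Beta-lactamase reporter under a cAMP responsive element in CHO cells; compounds tested in titration series against EC10 NKH 477, 3 h at 37 °C. Read-out: CCF4 FRET ratio 460nm/530nm (excitation 405nm) giving %Activity, fitted to AC50.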
ERK AVP inh = qHTS Assay for Inhibitors of the ERK Signaling Pathway using a Homogeneous Screening Assay; HEK293-V1b, vasopressin-stimulated pERK AlphaScreen; Potency, µM (series often up to 57.5 µM), for the others: at the highest dose activity, negative = inhibition, usual class: inhibitors; 72,000 compounds, 0.99% hits; AID 995, 2007; note: % is set by controls: 0 for no effect and ±100 for the full control effect; nearly all actives have a fitted effect of over 55% in size
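HEK293 cells stably expressing V1b receptor, preincubated 30 min at 37 °C with compound, then stimulated 5 min with 25 nM vasopressin. Phospho-ERK by AlphaScreen SureFire after 5 h RT; normalized to DMSO and vasopressin; AC50 by Hill fit.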
Tau filament bind = qHTS Assay for Tau Filament Binding. recombinant tau filaments, thioflavin S fluorescence, 15 h; filaments grown with octadecylsulfate alongside compound. Potency, µM (titrated, usually from 57.1 µM), for the others: at the top dose activity change, negative = inhibition. AID 596, 2007. 71,000 compounds, 2% hits;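 note: % is set by controls: 0 for no effect and ±100 for the full control effect; actives lower thioflavin S fluorescence by blocking filaments or displacing dye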
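Read-out: ThS fluorescence, 450 nm excitation/510 nm emission; lower signal marks blocked filament formation or displaced dye. Tau at 1 uM with 30 uM ODS, 10 uM ThS, 5 mM DTT, 100 mM NaCl, 10 mM HEPES pH 7.4; 15 h, 37 C.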
HEK293 cAMP ctrl = qHTS Assay for Agonists of the Thyroid Stimulating Hormone Receptor: Activators of Intracellular cAMP Concentrations in Parental HEK 293; 73,000 compounds, 2.5% hits; Potency, µM (doses to about 57.1 µM), inactives show at the top dose activation, hits mostly activators; parental HEK293 CNG cAMP sensor, membrane potential fluorescence; AID 938, 2007; note: % of control where 0% means no effect; nearly all actives have a fitted effect of over 55% in size
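Parental HEK 293 cells stably expressing a modified CNG channel (no TSHR) report cAMP rise as membrane depolarization. Membrane potential dye with 100 uM RO 20-1724 was loaded for 60 min at room temperature, then compound added for 30 min; fluorescence read at 590 nm.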
Numbers without * were called inactive; i = inactive; ? = inconclusive; nt = no result given; [ ] = dose if it differs, or a comment. Hits are enriched below; roughly 7.6% of the tested compounds scored in any of these assays. Unless noted, calls come from the whole dose curve; as a rule, active = well fitted curve in the direction sought with a large enough effect; inconclusive = small, poorly fitted or top-dose-only effect, or another doubt; inactive = no such curve, though single readings can be large; an effect the other way counts as inactive or inconclusive. Potency is the fitted concentration of half-maximal effect.

SMILES | TSHR ag | CRE-bla Fsk | ERK AVP inh | Tau filament bind | HEK293 cAMP ctrl
CN(CCNC(=O)c1cc2c(=O)n(C)c3ccccc3c2n1C)Cc1ccccc1 | ? | ? | 8% | 211% | ?
COc1ccc(O[C@H]2C=C[C@@H](c3ccccc3)O[C@H]2COC(=O)CC/C(C)=N\O[C@@H](C)CN2CCCCc3nc(C)c(C)cc32)cc1 | 17%[11.4 µM] | nt | 12%[11.5 µM] | nt | 6%[11.4 µM]
c1ccc(Nc2nc(N3CCOCC3)nc(N3CCOCC3)n2)cc1 | 6% | nt | nt | nt | -10%
N#Cc1c(NC(=O)CSc2n[nH]c(Cc3ccccc3)n2)oc(-c2ccccc2)c1-c1ccccc1 | 28% | ? | -12% | 203% | 17%
Cc1ccc(-c2nn3c(-c4ccco4)nnc3c3ccccc23)cc1S(=O)(=O)N1CCOCC1 | ? | ? | ? | -5% | ?
CN1CCN(CCc2ccc(Cl)c(Cl)c2)CC1 | 9% | -21% | 15% | -27% | 13%
COC(=O)c1ccc(NC(=O)N2CCOCC2)cc1 | -5% | -1% | -9% | -5% | 4%
Cc1cc(C)c2nc(N3CCN(C)CC3)c(C#N)cc2c1 | ? | 3% | -5% | 36% | 13µM*
N#CC(C(=O)OC1CCCCC1)c1nc2ccccc2nc1N1CCOCC1 (stereo not given) | 28% | ? | -3% | i | 29%
Cc1csc2nc(CSc3nc4ccccc4o3)c(Br)n12 | ? | 2.5µM* | -15% | 25% | 25µM*
COc1ccc(OC)c(S(=O)(=O)N2CCC(C(=O)Nc3cccc(C(F)(F)F)c3)CC2)c1 | ? | ? | 16µM* | -6% | 0%
C=C(C)COc1ccc2c(c1)CCC1C2CC[C@]2(C)C(=O)/C(=N/O)CC12 (stereo not given in full) | -2%[11.4 µM] | -14%[7.6 µM] | 29%[11.5 µM] | 7%[11.4 µM] | 2%[11.4 µM]
C[C@@H](NC(=O)/C(C#N)=C/c1ccc(O)c(O)c1)c1ccccc1 | nt | ? | ? | -42% | 11%
c1ccc2c(c1)CCN(c1nc3ccccc3n3cnnc13)C2 | 14% | 0.4µM* | -15% | 246% | 2%
O=C(c1cc2n(n1)C(C(F)(F)F)CC(c1ccco1)N2)N1CCc2ccccc2C1 (stereo not given) | -16% | ? | 25µM* | -13% | -11%
CC(=O)c1ccc(Nc2nc(C)nc3c2oc2ccccc23)cc1 | 7% | 2µM* | -10% | 50% | 22%
N#CCCN1CCN(C(=S)c2ccc(-c3cccc(Cl)c3)o2)CC1 | nt | 27% | ? | 4µM* | 22%
CC(=O)OC[C@@H]1O[C@@H](O/N=C2/C[C@@H](O)[C@@H](O)[C@@H]3[C@@H]4C(=O)N(C5CCCCC5)C(=O)[C@H]4CC[C@H]23)[C@H](OC(C)=O)[C@H](OC(C)=O)[C@@H]1OC(C)=O | -14%[11.4 µM] | nt | 19%[11.5 µM] | nt | -1%[11.4 µM]
CCC(Sc1ccc2nnc(-c3ccc(OC)c(OC)c3)n2n1)C(=O)O (stereo not given) | 7%[11.4 µM] | 5% | 13% | -10% | 9%
CCOC(=O)C1CCCN(C(=O)c2cnn3c(C(F)(F)F)cc(-c4ccccc4)nc23)C1 (stereo not given) | ? | ? | 4% | 13µM* | ?
CCn1c(=O)cc(OCC(=O)N2CCN(C(=O)c3ccco3)CC2)c2ccccc21 | 8%[11.4 µM] | ? | 35% | -3% | 4%
N=C(N)SCc1ccc(Cl)cc1Cl (tested in a mixture with another compound) | 10%[11.4 µM] | -3%[7.6 µM] | 6%[11.5 µM] | -1%[11.4 µM] | 13%[11.4 µM]
COc1ccc(-n2c(=O)c(-c3cc(F)cc(F)c3)nc3cnc(N(C)C)nc32)cc1 | 4% | ? | -6% | 0% | -6%
CCn1c(SCC(=O)N2CCN(c3ccccc3)CC2)nc2c(c1=O)SC(C)C2 (stereo not given) | ? | 24% | nt | 24% | 25µM*
COc1ccc(-c2nc(-c3ccc(NC(=O)c4ccncc4)cc3)no2)cc1OC | -6% | ? | 10µM* | 136% | 0%
SMILES | TSHR ag | CRE-bla Fsk | ERK AVP inh | Tau filament bind | HEK293 cAMP ctrl
CC1(C)Cc2c(C#N)c(NC3CCCCC3)nc(-c3ccco3)c2CO1 | ? | 3.2µM* | nt | -23% | ?
CCCCCCCCCCCCCCCCOC[C@@H](COCC(F)(F)F)OP(=O)(O)OCO | 20µM* | ? | nt | 2% | 21%
O=Nc1ccc2oc(=O)ccc2c1 | ? | 5% | ? | -2% | ?
CCOC(=O)c1c(NC(=O)c2nn(CC)cc2Br)c(C#N)nn1-c1ccccc1 | nt | 7.9µM* | -10% | -8% | 14%
O=C(O)CCC(=O)N(Cc1cccnc1)Cc1cccc(F)c1 | 0% | -10% | 0% | -14% | 10%
COc1cc2c(cc1OC)-c1cc(NCc3ccccn3)nc(=O)n1CC2 | 7% | 13µM* | ? | -5% | -16%
Nc1nc2[nH]c(=O)[nH]c2c(=O)[nH]1 | nt | nt | -4% | nt | nt
CCc1nc(N)c(C#N)c(-c2ccc(OC)c(OC)c2)c1C | 9% | ? | -9% | 14% | 12%
C=CCn1c2ccccc2c2nnc(SCCCn3c(=O)[nH]c4ccccc43)nc21 | ? | 1.3µM* | 13µM* | 3.2µM* | ?
CC1(C)CC[C@]2(C(=O)O)CC[C@]3(C)C(=CC[C@@H]4[C@@]5(C)CC[C@H](O)C(C)(C)[C@@H]5CC[C@@]43C)[C@@H]2C1 | -3% | ? | nt | ? | -1%
CCOc1ccc2nc(NC(=O)CSc3nc4c(c(=O)n(C)c(=O)n4C)n3C(C)C)sc2c1 | 21% | 4µM* | ? | 47% | 25%
OCCN1CCN(c2ncnc3nc[nH]c23)CC1 | nt | ? | nt | 25µM* | 5%
Cc1onc(-c2c(Cl)cccc2Cl)c1C(=O)N[C@H]1C(=O)N2[C@H]1SC(C)(C)[C@H]2C(=O)O | -17%[25.6 µM] | -12%[17.1 µM] | -16%[25.7 µM] | 1%[25.6 µM] | 27%[25.6 µM]
COc1ccc(-c2cc(C(=O)N3CCCc4ccccc43)no2)cc1OC | ? | ? | 6% | 8% | 25µM*
Cc1cccc(OCC(=O)Nc2ccccc2N2CCN(C(=O)C(C)C)CC2)c1C | ? | -1% | -1% | 2% | 1.6µM*
CCN(CC)c1ccc(NC(=O)c2ccc(Br)o2)cc1 | 0%[11.4 µM] | ? | ? | 3.2µM* | 2%[11.4 µM]
